In PubChem BioAssay (NCI):
The panel holds about 83,000 compounds, 20% with a hit somewhere; the sample as a whole holds those more often.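 Growth was measured after 48 h exposure to one concentration of compound in 96-well plates. Values under 10 count as active.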 Values without a mark were called inactive. The source made the active and inactive calls.

Assays:
Assay in all cases: NCI-60 one-dose screen, 48 h (100 = growth as untreated, 0 = no growth, -100 = all killed)
HOP-92 NSCLC = conditions: 10 µM
K-562 leukemia = conditions: 10 µM
U251 CNS = conditions: 10 µM
SK-MEL-28 melanoma = conditions: 10 µM
EKVX NSCLC = conditions: 10 µM
UO-31 renal = conditions: 10 µM
CAKI-1 renal = conditions: 10 µM
CCRF-CEM leukemia = conditions: 10 µM
MOLT-4 leukemia = conditions: 10 µM
SR leukemia = conditions: 10 µM
HCT-116 colon = conditions: 10 µM
HCC-2998 colon = conditions: 10 µM
KM12 colon = conditions: 10 µM
MDA-MB-468 breast = conditions: 10 µM unless noted
LOX IMVI melanoma = conditions: 10 µM
OVCAR-5 ovarian = conditions: 10 µM
HS 578T breast = conditions: 10 µM
SW-620 colon = conditions: 10 µM
MDA-MB-231 breast = conditions: 10 µM

| Structure (SMILES) | growth (HOP-92 NSCLC) | growth (K-562 leukemia) | growth (U251 CNS) | growth (SK-MEL-28 melanoma) | growth (EKVX NSCLC) | growth (UO-31 renal) | growth (CAKI-1 renal) | growth (CCRF-CEM leukemia) | growth (MOLT-4 leukemia) | growth (SR leukemia) | growth (HCT-116 colon) | growth (HCC-2998 colon) | growth (KM12 colon) | growth (MDA-MB-468 breast) | growth (LOX IMVI melanoma) | growth (OVCAR-5 ovarian) | growth (HS 578T breast) | growth (SW-620 colon) | growth (MDA-MB-231 breast) |
| --- | --- | --- | --- | --- | --- | --- | --- | --- | --- | --- | --- | --- | --- | --- | --- | --- | --- | --- | --- |
| O=C(/C=C/c1cccc(Br)c1)c1nc2ccccc2n1Cc1ccc(F)cc1 | 19.3% | 5.36% (active) | -9.29% (active) | 50.6% | 20.1% | 41.8% | 54.4% | -18.8% (active) | 3.41% (active) | -7.31% (active) | -41.1% (active) | 25% | 41.4% | 4.89% (active) | – | – | – | – | – |
| O=C(/C=C/c1ccccc1Cl)c1nc2ccccc2n1Cc1ccc(F)cc1 | -65.4% (active) | -25.9% (active) | – | – | -91.6% (active) | -99.6% (active) | – | – | -16.2% (active) | -27.9% (active) | -96.3% (active) | -99.7% (active) | -60.5% (active) | -94.1% (active) | – | – | – | – | – |
| COC(=O)C[C@](O)(CCC(C)C)C(=O)O[C@@H]1C(OC)=C[C@]23CCCN2CCc2cc4c(cc2[C@H]13)OCO4 | -19.4% (active) | 1.57% (active) | – | – | -23.9% (active) | – | – | -12% (active) | -7.96% (active) | – | -27.5% (active) | -89.9% (active) | -20.8% (active) | -83.8% (active) | -82.6% (active) | -35.9% (active) | -22.2% (active) | -7.29% (active) | – |
| O=C(/C=C/c1ccc(Br)cc1)c1nc2ccccc2n1Cc1ccc(Br)cc1 | -11.1% (active) | 0.898% (active) | – | – | – | -66.4% (active) | – | 10.3% | -4.04% (active) | -13.9% (active) | -80.9% (active) | -89.6% (active) | 22.5% | -74.3% (active) | – | -43.4% (active) | – | – | – |
| COC(=O)c1ccc(-n2cc(CCCN(CCNc3ccnc4cc(Cl)ccc34)C(=O)CCC(=O)O[C@@H]3O[C@@H]4OC5(C)CC[C@H]6[C@H](C)CC[C@@H]([C@H]3C)[C@@]46OO5)nn2)cc1 | 18.6% | 5.64% (active) | – | – | 49.4% | 19.6% | 44.5% | – | -13.5% (active) | -10% (active) | 26% | 49.5% | 32.6% | 33.3% | 8.12% (active) | 49.2% | 49.6% | 31.6% | 62.8% |
| O=C(NC([Se])=NC1CCCCC1)c1ccccc1 | 112% | 59.2% | – | – | – | 6.45% (active) | – | 54.5% | 57.4% | 51.4% | 30.4% | 62.8% | 35.5% | 55% | – | – | – | – | – |
| C[C@H]1[C@H](OC(=O)CCC(=O)Nc2cnccn2)O[C@@H]2OC3(C)CC[C@H]4[C@H](C)CC[C@@H]1[C@@]24OO3 | 51.8% | 14.9% | – | – | – | 11% | 42.8% | 35.4% | 27.6% | 4.95% (active) | 14.6% | 63.5% | 22.3% | 50.7% | -72.9% (active) | – | 29.2% | 21.8% | 83.7% |
| C=CCN=C([Se])NC(=O)c1ccc2c(c1)OCO2 | 151% | 107% | – | 111% | – | 115% | – | – | 107% | 93.1% | 43.6% | 92.4% | 41.1% | 110% | 104% | – | 99.3% | 111% | 103% |
| C=CC[Se]C(=O)c1ccc(C(=O)[Se]CC=C)s1 | -29.9% (active) | -23.1% (active) | – | – | -89.2% (active) | -98.1% (active) | – | – | -13.9% (active) | -30% (active) | -77.9% (active) | -85.7% (active) | -85.1% (active) | -60.6% (active) | -75.6% (active) | – | -22.1% (active) | -77.4% (active) | -36.4% (active) |
| N#C[Se]CC(=O)Nc1cccc(C(F)(F)F)c1 | -69.3% (active) | 20.5% | -48.4% (active) | -63.2% (active) | – | -84.2% (active) | -72.1% (active) | – | 9.42% (active) | 18.5% | -66.8% (active) | 54.7% | 41.5% | -86.7% (active) | – | – | – | – | – |
